Screening data (PubChem)
Only some compounds are listed: those with a hit (about 12% of all), similar ones and a draw of the others.
G9a block – inhibitors of human histone lysine methyltransferase G9a; Q96KQ7; Potency, µM (series often up to 102 µM), actives largely listed as inhibitors; AID 504332; 350,000 compounds, 8.8% hits; G9a H3K9 monomethylation, AlphaScreen, 2 h; also: nearly all actives have a fitted effect of over 75% in size
Target sequence (Q96KQ7 913-1193 limits assumed): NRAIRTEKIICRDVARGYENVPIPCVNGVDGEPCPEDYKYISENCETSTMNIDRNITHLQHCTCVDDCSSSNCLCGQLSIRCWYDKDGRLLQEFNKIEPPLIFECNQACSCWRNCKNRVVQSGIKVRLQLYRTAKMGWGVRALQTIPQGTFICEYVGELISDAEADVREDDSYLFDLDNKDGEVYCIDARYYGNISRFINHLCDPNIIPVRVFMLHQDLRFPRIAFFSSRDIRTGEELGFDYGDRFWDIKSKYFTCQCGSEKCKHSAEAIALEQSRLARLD
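Readings reflect AlphaScreen signal from monomethyl-H3K9 antibody detection. HMT at 20 nM; substrate b-H3K9 500 nM; cofactor SAM 20 uM; 2 h RT reaction; compounds tested as titrations in qHTS with 15 min preincubation.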
PLK1 PBD inh – blocks phosphopeptide binding to human PLK1 polo-box domain; Potency, µM, most hits filed as inhibitors; P53350; AID 720504; 360,000 compounds, 2.8% hits; Plk1 PBD binding of FITC phosphopeptide, fluorescence polarization; also: series mostly up to about 57 µM; nearly all actives have a fitted effect of over 65% in size
BAZ2B block – blocks human BAZ2B | Q9UIF8 | 360,000 compounds, 4.4% hits | AlphaScreen BAZ2B-H3K14Ac peptide displacement | Potency, µM (top dose mostly 114 µM), actives largely listed as inhibitors; also: nearly all actives have a fitted effect of over 60% in size
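Multi-concentration screen (max 110 uM) measuring displacement of acetylated histone H3 peptide from BAZ2B by AlphaScreen, using 50 nM protein, 50 nM peptide and 10 ug/mL streptavidin donor plus Ni-chelate acceptor beads.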
JMJD2A Tudor inh – inhibitors of human JMJD2A Tudor domain; Potency, µM (doses to about 114 µM), actives largely listed as inhibitors; AlphaScreen JMJD2A-Tudor / H3K4me3 peptide binding; O75164; 390,000 compounds, 4.4% hits; also: nearly all actives have a fitted effect of over 50% in size
HP1b chromo inh – inhibitors of HP1-beta chromodomain binding to methylated histone tails. 390,000 compounds, 0.56% hits. P83916. AID 540317. Potency, µM (series often up to 114 µM), actives largely listed as inhibitors. AlphaScreen HP1-beta / biotin-H3K9me3 peptide binding; also: nearly all actives have a fitted effect of over 70% in size
Target sequence (P83916 whole entry, looked up): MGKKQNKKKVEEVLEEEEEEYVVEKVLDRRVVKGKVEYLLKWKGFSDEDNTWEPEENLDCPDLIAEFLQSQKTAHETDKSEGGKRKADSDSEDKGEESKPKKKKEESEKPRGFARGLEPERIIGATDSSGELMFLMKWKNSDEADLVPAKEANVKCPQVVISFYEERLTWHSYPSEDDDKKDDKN
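AlphaScreen: HP1-beta (50 nM) preformed 30 min with biotin-H3(1-18)K9me3 peptide (50 nM) in PBS pH 7.4, 0.01% Tween-20. Compound added for 30 min at RT, then streptavidin donor/nickel chelate acceptor beads (10 ug/mL) for 30 min.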
Sfp inh – inhibitors of Bacillus subtilis Sfp phosphopantetheinyl transferase; Q9F4F7; Biochemical Sfp PPTase activity, qHTS; Potency, µM, most hits filed as inhibitors; 310,000 compounds, 3.5% hits;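 also: the enzyme is Sfp with the accession as filed and its product quenches rhodamine fluorescence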
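With Hepes-Na pH 7.6 buffer containing 10 mM MgCl2, Sfp (15 nM) modified BHQ-2-YbbR (12.5 uM) using rhodamine-CoA (5 uM). Two reads 30 minutes apart at 525/598 nm yielded each well's rate.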
Of the large screens only hits and unclear results are named; the others gave an inactive call; ! = not confirmed by another sample. Calls follow the shape of the dose curve; as a rule, active = well fitted curve in the direction sought with a large enough effect; inconclusive = small, poorly fitted or top-dose-only effect, or another doubt; inactive = no such curve, though single readings can be large; an effect the other way counts as inactive or inconclusive.

CC(Cc1nnc(N)s1)c1ccccc1 (stereo not given)	G9a block 31.6µM, PLK1 PBD inh inconclusive, Sfp inh 50.1µM
O=c1[nH][nH]c(=O)c2c(NS(=O)(=O)c3ccccc3)cccc12	PLK1 PBD inh inconclusive, JMJD2A Tudor inh 44.7µM
O=S(=O)(c1ccc(F)cc1)c1nc(-c2ccc(F)cc2)oc1NCCN1CCOCC1	G9a block 50µM
Cc1ccc([N+](=O)[O-])cc1-c1[nH]c(-c2ccc(O)c(O)c2)nc1-c1ccccc1	G9a block inconclusive, BAZ2B block 28.2µM, JMJD2A Tudor inh 39.8µM
CCOc1ccccc1/C=N/N1CCN(Cc2ccccc2)CC1	BAZ2B block 50.1µM, JMJD2A Tudor inh 56.2µM, HP1b chromo inh inconclusive (no result: G9a block)
COc1cccc(CN(C)C(=O)c2[nH]c(C)c(C(C)=O)c2C)c1OC	G9a block inconclusive, PLK1 PBD inh 27µM, BAZ2B block inconclusive, JMJD2A Tudor inh inconclusive
Cc1ccc(NC(=O)Nc2nnc(SCC(=O)Nc3ccc(F)cc3F)s2)cc1	G9a block inconclusive (no result: PLK1 PBD inh, Sfp inh)
CCOc1ccccc1Nc1nc(-c2sc(NC(=O)c3ccccc3)nc2C)cs1	G9a block 32µM, BAZ2B block inconclusive (no result: PLK1 PBD inh, JMJD2A Tudor inh, HP1b chromo inh)
O=C(CSc1nc2ccccc2n1CC(=O)Nc1ccc(F)cc1F)Nc1ccc(F)cc1	none (no result: PLK1 PBD inh, Sfp inh)
CNC(=S)Nc1cccc(C(=O)O)c1	Sfp inh 56µM
Cc1ccc(-n2c(Cc3ccccc3)nnc2SCc2nc(-c3cccs3)no2)cc1C	none (no result: PLK1 PBD inh, Sfp inh)
Cc1cc(C)cc(NC2=C(c3ccccc3)C(=O)c3ccccc32)c1	G9a block 8.9µM, BAZ2B block 13µM, JMJD2A Tudor inh 13µM, HP1b chromo inh inconclusive (no result: PLK1 PBD inh, Sfp inh)
O=C(c1ccc(F)cc1)N1CCN(CCc2ccncc2)CC1	none (no result: PLK1 PBD inh, Sfp inh)
C=CC1=C(C)C2=Cc3c(C=C)c(C)c4[n]3[Sn+2][n]3c(c(C)c(CCC(=O)O)c3=CC3=NC(=C4)C(C)=C3CCC(=O)O)=CC1=N2	Sfp inh 10µM (no result: G9a block, PLK1 PBD inh, BAZ2B block, JMJD2A Tudor inh, HP1b chromo inh)
O=C(COC(=O)c1ccc[nH]c1=O)Nc1ccc(N2CCCCC2)cc1	none (no result: G9a block, BAZ2B block, Sfp inh)
O=C(NCCN1CCc2ccccc2C1)C1CCN(S(=O)(=O)N2CCCCC2)CC1	G9a block 50µM, BAZ2B block inconclusive, JMJD2A Tudor inh inconclusive, Sfp inh inconclusive
Nc1nc(N)c2[nH]c(=S)[nH]c2n1	PLK1 PBD inh 24µM, JMJD2A Tudor inh 3.5µM, HP1b chromo inh inconclusive (no result: G9a block, BAZ2B block, Sfp inh)
CCc1ccc(OCCCCn2c(CCNC(=O)C3CCCCC3)nc3ccccc32)cc1	none (no result: G9a block, PLK1 PBD inh, BAZ2B block, Sfp inh)
O=[N+]([O-])c1ccc(Sc2ccccn2)nc1	G9a block 45µM
N[C@H](C(=O)O)c1ccc(C(=O)O)cc1	Sfp inh 44.7µM! (no result: PLK1 PBD inh, BAZ2B block, JMJD2A Tudor inh, HP1b chromo inh)
COc1ccccc1CNCC(=O)Nc1ccccc1-n1cccc1	G9a block 10µM, BAZ2B block 50.1µM, JMJD2A Tudor inh 22.4µM, HP1b chromo inh inconclusive, Sfp inh inconclusive
COc1ccc(C2/C=C\[C@H](O[Si](C)(C)C(C)(C)C)[C@H](C(C)C)CC(=O)N2Cc2ccccc2)cc1 (stereo not given in full)	none (no result: PLK1 PBD inh, BAZ2B block, JMJD2A Tudor inh, HP1b chromo inh)
CCOc1ccc(/C=C2\SC(=S)N(CC(=O)NCCCN3CCOCC3)C2=O)cc1	G9a block inconclusive, JMJD2A Tudor inh inconclusive
CCCCN(CC)C(=O)c1cc2c(=O)n3cccc(C)c3nc2s1	PLK1 PBD inh 16.8µM
CC(=O)N(C1CC(C)C(C#N)(C#N)C1(C#N)C#N)N(C)C (stereo not given)	G9a block 12.6µM, PLK1 PBD inh 2.38µM, Sfp inh 10µM
CC1CCN(CCCOc2ccc(Cl)cc2Br)CC1	G9a block 20µM, BAZ2B block inconclusive, JMJD2A Tudor inh 20µM, HP1b chromo inh inconclusive
O=c1cc(-c2ccccc2)oc2cc(O)c(O)cc12	G9a block inconclusive (no result: PLK1 PBD inh, BAZ2B block, JMJD2A Tudor inh, HP1b chromo inh)
CC(NC(=O)CSc1nnnn1C1CC1)c1ccccc1Br (stereo not given)	none (no result: G9a block, BAZ2B block, Sfp inh)
Cc1ccc(C(C)C)c(OCCN2C(=O)NC(C)(C)C2=O)c1	none
CN(C)CCCN(C(=O)c1nc2ccccc2s1)c1nc2ccc(F)cc2s1	none (no result: G9a block, BAZ2B block, Sfp inh)
CC(Sc1nc(-c2ccc(F)cc2)cs1)C(=O)Nc1ccc(Cl)cn1 (stereo not given)	none
COc1ccc(NC(=O)c2cc(-c3ccco3)on2)c(OC)c1	none
